Assay results taken from PubChem BioAssay (NCI).
About 79,000 compounds went through this panel and 15% of them were active in at least one assay; those are over-represented in the sample as a whole. Cut-off read from the data, not from the text of the source: active = growth inhibition above about 70%; inactive = the rest.

Key:
[1] = NCI Yeast Anticancer Drug Screen. Data for the rad50 strain (AID 155);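 note: 0% = growth of vehicle-only cultures of the same strain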; settings: S. cerevisiae rad50 strain growth inhibition; at 50.0 µM; hits give high values
Method in brief: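 A DNA repair-deficient yeast mutant serves as the test organism; compound-induced growth inhibition is calculated against vehicle-treated cells.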

[2] = NCI Yeast Anticancer Drug Screen. Data for the mec2-1 strain (AID 157); settings: S. cerevisiae mec2-1 strain, at 50.0 µM, hits give high values
Method in brief: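 Each compound was tested on mec2-1 yeast, a strain altered in DNA damage repair or cell cycle control. Growth inhibition is reported relative to vehicle.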

[3] = NCI Yeast Anticancer Drug Screen. Data for the sgs1 mgt1 strain (AID 161);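 note: 0% = growth of cultures given vehicle only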; settings: S. cerevisiae sgs1 mgt1 strain, at 50.0 µM, hits give high values
Method in brief: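 Inhibition of yeast growth, normalised to vehicle-treated controls, is reported for a strain bearing genetic alterations in DNA damage repair.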

[4] = NCI Yeast Anticancer Drug Screen. Data for the cln2 rad14 strain (AID 165);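 note: 0% = growth equal to vehicle treated cultures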; settings: S. cerevisiae cln2 rad14 strain, at 50.0 µM, hits give high values
Method in brief: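 Test compounds were added to cln2 rad14 yeast cultures; inhibition of growth was then determined by comparison with vehicle treatment.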

[5] = NCI Yeast Anticancer Drug Screen. Data for the bub3 strain (AID 167); settings: S. cerevisiae bub3 mutant strain, at 50.0 µM, hits give high values
Method in brief: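 Inhibition values come from growth of compound-treated mutant yeast normalised to vehicle-treated controls.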

[6] = NCI Yeast Anticancer Drug Screen. Data for the mlh1 rad18 strain (AID 175); settings: S. cerevisiae mlh1 rad18 strain growth inhibition; at 50.0 µM; hits give high values
Method in brief: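 Inhibition values reflect reduced growth of mutant yeast versus vehicle-treated controls following compound exposure; the mutations affect DNA damage repair.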

Measured: growth inhibition

CC1(C)C(C(=O)/C=C2\Nc3ccccc3C2(C)C)=Nc2ccccc21
inactive: [1] -19.5% | [2] -5.65% | [3] -2.05% | [4] -26.7% | [5] -29.4% | [6] -7.85%

CCOc1c(N2CCOCC2)c(=O)c1=O
inactive: [1] 11.6% | [2] -19.4% | [3] 5.7% | [4] 6.65% | [5] 30.9% | [6] 5.95%

CCCCCCC1=CC(=O)CC(=O)C1
inactive: [1] 25.9% | [2] 7.1% | [3] 16.6% | [4] 13.6% | [5] 18% | [6] 4.25%

Cc1ccc2c3c1CCCN3CCC2
inactive: [1] 3.45% | [2] -3.85% | [3] 15.6% | [4] 61.9% | [5] -0.55% | [6] 8.95%

Cc1ccc(N=Nc2ccc(N(C)C)cc2)cc1
inactive: [1] 18.6% | [2] -8.05% | [3] -16.6% | [4] -51.6% | [5] -6.2% | [6] 14.7%

O=C(O)c1c[n+]([O-])ccc1Cl
inactive: [1] 12.8% | [2] -0.9% | [3] -8% | [4] -42% | [5] -8.2% | [6] 27.1%
